Rows were chosen to be rich in hits. Some 19% of all compounds tested hit in one or more screens of this group.
HT1080-NT tox: qHTS for induction of synthetic lethality in tumor cells producing 2HG: qHTS for the HT-1080-NT fibrosarcoma cell line | HT-1080-NT fibrosarcoma viability, CellTiter-Glo ATP luminescence, 48 h | 1.6% of 360,000 active | Potency, µM (titrated, usually from 46.1 µM), inactives show at the highest dose activity, negative = less viability, hits mostly cytotoxic;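 note: NT is the 2HG producing partner of a matched IDH1 knockdown line; potency is the fitted concentration of half-maximal effect; 0% = DMSO-treated cells and -100% = media-only wells without cells; nearly all actives have a fitted effect of over 55% in size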
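750 cells/well, RPMI + 5% FBS; 2 h settle, compound pin-transfer, 48 h at 37 degrees C. CellTiter-Glo 10 min RT, luminescence. Normalized to DMSO and media-only wells.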
TDP1 cell CPT: qHTS for Inhibitors of human tyrosyl-DNA phosphodiesterase 1 (TDP1): qHTS in cells in presence of CPT; chicken DT40 Tdp1-/-;hTDP1 cells + 20 nM CPT, ATP luminescence, 48 h; 12% of 420,000 active; Potency, µM (series often up to 46.2 µM), inactives show at the top dose activity change, negative = growth inhibition, actives largely listed as inhibitors; note: potency is the fitted concentration of half-maximal effect; nearly all actives have a fitted effect of over 55% in size
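Chicken DT40 Tdp1-/- cells stably complemented with human TDP1 were seeded at 400 cells/well in medium containing 20 nM camptothecin, exposed to pin-transferred compounds, and grown at 37 °C for at least 48 hr. Viability was read as ATP luminescence.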
TDP1 cell noCPT: qHTS for Inhibitors of human tyrosyl-DNA phosphodiesterase 1 (TDP1): qHTS in cells in absence of CPT; Potency, µM (doses to about 46.2 µM), without a hit: at the highest dose activity change, negative = growth inhibition, most hits filed as inhibitors; AID 686978, 2013; 15% of 420,000 active; DT40 Tdp1-/- hTDP1 cells, no CPT, ATP luminescence, 48 h; note: potency is the fitted concentration of half-maximal effect; nearly all actives have a fitted effect of over 55% in size
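Readout: luminescence from CellTiter-Glo after 30 min in the dark at RT. Cells: DT40 Tdp1-/- with stable hTDP1, 400/well. Exposure: compounds alone, ≥48 hr, 37 °C.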
IL-1B inflam inh: qHTS for Inhibitors of Inflammasome Signaling: IL-1-beta AlphaLISA Primary Screen; THP-1 LPS/ATP IL-1B secretion, AlphaLISA, 16 h; stronger effect = lower value; 4.7% of 360,000 active; activity change, % at 57.5 µM; in the data active = activity change below about -50%; inconclusive = mostly about -30% to -49%
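THP-1 cells pretreated 1 hr with compounds (up to 57.5 uM final), then stimulated with LPS (250 ng/mL final) plus ATP (1.25 mM final); secreted IL-1B measured by AlphaLISA after 16 hr, decreased signal indicating inhibition.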
ELG1 repair inh: qHTS screen for small molecules that inhibit ELG1-dependent DNA repair in human embryonic kidney (HEK293T) cells expressing luciferase-tagged ELG1; HEK293T ELG1-luciferase reporter, luminescence, 16 h; DNA damage induced by 5-fluorouridine; Potency, µM (series often up to 46.1 µM), for inactives: at the top dose activity change, negative = inhibition, usual class: inhibitors; 2.3% of 330,000 active; AID 504467, 2011; note: potency is the fitted concentration of half-maximal effect; nearly all actives have a fitted effect of over 55% in size
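Step one: seed 2,000 cells per well. Step two: pin-transfer compound or DMSO alongside 5-fluorouridine. Step three: incubate 16 hr, 37 °C, 5% CO2. Step four: add ONE-Glo, wait 30 min, read luminescence.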
HT1080 IDH1KD tx: qHTS for induction of synthetic lethality in tumor cells producing 2HG: qHTS for the HT-1080-IDH1KD cell line; HT-1080 IDH1 knockdown viability, ATP luminescence, 48 h; Potency, µM (series often up to 46.1 µM), for inactives: at the top dose activity, negative = toxicity, most hits filed as cytotoxic; 2% of 360,000 active;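 note: potency is the fitted concentration of half-maximal effect; 0% = DMSO wells and -100% = cell-free medium wells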
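Using the IDH1-knockdown HT-1080 line run in the same batch and compound series as the NT line, viability after 48 h at 37 °C was determined by CellTiter-Glo luminescence and expressed as % activity.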
* hit, by the source's call; ? = inconclusive; . = no result given; [ ] = another dose, or the depositor's remark. Unless noted, calls come from the whole dose curve; as a rule, active = well fitted curve in the direction sought with a large enough effect; inconclusive = small, poorly fitted or top-dose-only effect, or another doubt; inactive = no such curve, though single readings can be large; an effect the other way counts as inactive or inconclusive. Unless noted, % is set by controls: 0 for no effect and ±100 for the full control effect.

SMILES | HT1080-NT tox | TDP1 cell CPT | TDP1 cell noCPT | IL-1B inflam inh | ELG1 repair inh | HT1080 IDH1KD tx
O=[N+]([O-])c1ccc(C(O)C(CO)NC(=S)Nc2ccccc2)cc1 (configuration not stated) | -9% | 16µM* | ? | -6 | 8.2µM* | -2%
CCOC(=O)[C@]12CCC=C1N(Cc1ccc3c(c1)OCO3)C(=O)[C@H](CC(=O)NCc1ccc(C)o1)C2 | -17% | ? | 23µM* | 0 | . | -20%
COc1cc(/C=N/NS(=O)(=O)c2ccc(Br)cc2)ccc1O | 0% | 3% | 4% | 24 | -9% | 0%
CC(C)CCNC(=O)CSCc1cnn(-c2ccccc2)c1-n1cccc1 | . | 21µM* | 21µM* | . | . | .
CC1(C(=O)NS(=O)(=O)C2CC2)CCCN(C(=O)c2ccc3c(c2)OCO3)C1 (configuration not stated) | ? | 7.3µM* | 5.8µM* | 0 | . | ?
COc1cc(C(=O)Nc2ccncc2)cc(OC)c1OC | -14% | -26% | ? | 21 | ? | -5%
COc1ccc(-n2c(=O)c(-c3cn(C)c4ccccc34)nc3cncnc32)cc1 | . | 1% | -10% | . | . | .
Cc1ccc(CSc2nc3ccc(NC(=O)COc4ccccc4F)cc3s2)cc1 | . | -29% | -27% | . | . | .
C[C@H]1CN([C@@H](C)CO)C(=O)CCCn2nncc2CO[C@@H]1CN(C)Cc1ccc(-c2ccccc2)cc1 | -29% | 9.2µM* | 10µM* | -25 | . | ?
CCn1cc2nc(SCC(=O)Nc3ccccc3C(F)(F)F)n(Cc3ccc(C)cc3)c(=O)c2n1 | . | 16µM* | 18µM* | . | . | .
CN1CCN(c2cc(-c3ccoc3)ncn2)CC1 | . | 5% | -2% | . | . | .
CCN(CC)C(=O)C1CCCN(c2ccc([N+](=O)[O-])cc2/C=N/NC(=O)c2cccc([N+](=O)[O-])c2)C1 (configuration not stated) | 3% | 21µM* | ? | ? | ? | 0%
CCCS(=O)(=O)NC(=O)C1(C)CCCN(C(=O)c2ccco2)C1 (configuration not stated) | 18% | 0% | 6% | -2 | . | 24%
CC(C)=CCC[C@H](C)CC1Cc2[nH]c(=S)[nH]c(=O)c2C(c2ccc(F)cc2)O1 (some centres not stated) | 1% | -4% | ? | 5 | . | 0%
CN1CC=C2C(C#N)=C(N)C(C#N)(C#N)C(c3ccsc3)C2C1 (configuration not stated) | -2% | ? | ? | 5 | -6% | -5%
Cn1nc(C(=O)Nc2ccc(Br)cc2)cc1C(=O)Nc1ccc(Br)cc1 | 18% | 0% | -2% | 22 | -2% | -2%
CC(=O)c1cccc(NC(=S)NCCc2ccc(Cl)cc2)c1 | -3% | ? | 18µM* | -92* | ? | 0%
O=C(Nc1ccccc1)c1ccc(F)c(S(=O)(=O)N2CCOCC2)c1 | 7% | -24% | -19% | 22 | 15µM* | -8%
Cc1ccc(C(=O)Nc2ncc(Cc3ccc(SC(F)F)cc3)s2)cc1 | 1.8µM* | 1.2µM* | 1.3µM* | 0 | ? | 2.6µM*
Cc1cc(Nc2ccc([N+](=O)[O-])cc2)nc2ccccc12 | ? | 0% | -7% | 0 | 7% | ?
Cc1cc(C)n2nc(C(=O)OCCOc3cccc(Br)c3)nc2n1 | -9% | ? | -19% | -6 | 13% | -4%
Cc1cc(C)cc(NC(=O)NCCc2c(C)nn(C)c2C)c1 | . | -12% | -24% | . | . | .
CCOC(=O)c1ccc(S(=O)(=O)NCC(c2ccc(N(C)C)cc2)c2c[nH]c3ccccc23)cc1 (configuration not stated) | ? | ? | ? | 3 | 1% | ?
COC(=O)/C(=C(O)\C=C\c1ccccc1[N+](=O)[O-])c1nc2ccccc2[nH]1 | -15% | 12µM* | 15µM* | ? | ? | -20%
Cc1sc(NC(=O)c2ccccc2)c(C(c2ccccn2)N2CCN(CCO)CC2)c1C (configuration not stated) | -23% | 10µM* | 9.2µM* | -12 | 0% | -28%
SMILES | HT1080-NT tox | TDP1 cell CPT | TDP1 cell noCPT | IL-1B inflam inh | ELG1 repair inh | HT1080 IDH1KD tx
COc1cccc(CNC(=O)c2ccc(NC(=O)N3CCCCc4ccccc43)cc2)c1 | . | ? | 21µM* | . | . | .
CSc1nn(Cc2ccc(F)cc2)c(N)c1S(=O)(=O)c1ccc(Cl)cc1 | . | ? | 16µM* | . | . | .
CN1C(=O)/C(=C\C=C2/CCCN2C)N(C)C1=S | 11% | -17% | 8% | 22 | ? | 11%
CN(C(=O)c1cc(-c2ccc3c(c2)OCO3)on1)c1ccccc1 | -23% | 12% | 3% | 15 | ? | -16%
COc1cc(-c2nnn(Cc3ccccc3C)n2)cc(OC)c1OC | -4% | ? | 21µM* | -6 | 23µM* | 0%
CN1CCN(c2ccc(CNC(=O)C3Cc4c(-c5ccc6c(c5)OCO6)ccnc4O3)cc2)CC1 (configuration not stated) | -26% | -10% | ? | -27 | . | -28%
CNS(=O)(=O)c1cn(CC(=O)N2CCN(c3ccc(C)cc3C)CC2)cc1S(=O)(=O)NC | . | -14% | -29% | . | . | .
Cn1c(C(C#N)C(=O)c2sc3ccccc3c2Cl)nc2ccccc21 (configuration not stated) | ? | ? | 16µM* | -21 | -5% | ?
CCOc1cccc2sc(N3CCN(C(=O)c4ccco4)CC3)nc12 | . | 15µM* | 16µM* | . | . | .
COc1cc(CNc2nc3ccccc3s2)cc(OC)c1OC | -6% | 0% | 23µM* | 12 | -12% | -2%
CC(=O)N1N=C(c2ccc(NS(=O)(=O)c3ccccc3)cc2)CC1c1ccco1 (configuration not stated) | 4.6µM* | 2.6µM* | 2.3µM* | 58 | -16% | 5.2µM*
